Experimental data taken from PubChem BioAssay AID1159580 (chemical genetic matrix, 2015).
Screen size: about 5,500 compounds; about 2,000 (36%) were called active. Another 18% or so got no clear call; they are omitted. Cut-off read from the data, not from the text of the source: active = normalized growth mostly below about 0.91 (no sharp cut-off); inconclusive = no clear call, values can overlap the other calls; inactive = mostly above about 0.92. This is one part of the list.

Experiment: chemical genetic growth profiling, strain panel (AID 1159580);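 note: tested at 20 µM; growth read once vehicle control cultures reached saturation at 30 °C; 1 = growth at the plate median or of vehicle wells; lower values mean less growth of the strain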
Details: S. cerevisiae deletion strains, growth OD

Measured: normalized growth

O=S(=O)(NCC1CC1)c1ccc(F)c(Cl)c1
inactive: locus YAL013W, strain DEP1, active compounds read low 1 | locus YBR229C, strain ROT2, active compounds read low 1 | locus YCL061C, strain MRC1, active compounds read low 0.999 | locus YDL101C, strain DUN1, active compounds read low 0.994 | locus YDL134C, strain PPH21, active compounds read low 1.01 | locus YDR150W, strain NUM1, active compounds read low 0.945 | locus YEL061C, strain CIN8, active compounds read low 1 | locus YGR078C, strain PAC10, active compounds read low 1 | locus YHR030C, strain SLT2, active compounds read low 0.969 | locus YHR087W, strain rtc3, active compounds read low 1.02 | locus YJR043C, strain POL32, active compounds read low 0.997 | locus YJR075W, strain HOC1, active compounds read low 1.01 | locus YLR039C, strain RIC1, active compounds read low 1.06 | locus YLR058C, strain SHM2 (second series), active compounds read low 1 | locus YLR085C, strain ARP6, active compounds read low 1 | locus YLR262C, strain YPT6, active compounds read low 1 | locus YML094W, strain GIM5, active compounds read low 1.01 | locus YMR219W, strain ESC1, active compounds read low 1 | locus YMR263W, strain SAP30, active compounds read low 1 | locus YNL153C, strain GIM3, active compounds read low 1 | locus YNL298W, strain CLA4 (second series), active compounds read low 1.03 | locus YNL322C, strain KRE1, active compounds read low 0.995 | locus YNR030W, strain Alg12, active compounds read low 0.996 | locus YOL006C, strain TOP1, active compounds read low 1.05 | locus YPL055C, strain LGE1, active compounds read low 1.02 | locus YPL241C, strain CIN2, active compounds read low 0.99 | locus YPR135W, strain CTF4, active compounds read low 1.02
